The text below walks through data of the supplement of paper PMC10981050.

Counter-ions that a name gives are not always drawn.

The subject of the assay is OCI-AML2. Nature of the assay: cell viability relative to vehicle control; higher = less cytotoxic. Conditions: 10 µM; SRSF2 genotype: wt/wt. The procedure, abridged:
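Mutant clones made by CRISPR editing and their isogenic wild-type counterparts, from four leukaemia lines, were exposed to a single 10 µM dose of each library compound for 48 h. The supernatant was then removed and CellTiter-Glo luminescence was read. Viability was reported as percent of the on-plate vehicle control.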
For orientation: cell viability means a read-out of living cells in per cent, often relative to untreated cells. For `O=C(O)c1cc(=O)c2c(OCC(O)COc3cccc4oc(C(=O)O)cc(=O)c34)cccc2o1` [Disodium Cromoglycate], the cell viability was determined as 99%.
For `Nc1nc2c(ncn2[C@@H]2O[C@H](CO)[C@@H](O)[C@H]2O)c(=O)[nH]1` [Guanosine], the cell viability was 97.5%.
Turning to `CN(C/C=C/C#CC(C)(C)C)Cc1cccc2ccccc12` [Terbinafine], the cell viability came to 110%.
Regarding `NCC(=O)CCC(=O)O` [5-Aminolevulinic acid hydrochloride], the cell viability stood at 96.3%.
As to `CN(C)CC(c1ccc(O)cc1)C1(O)CCCCC1` (stereo not given) [Desvenlafaxine], the cell viability worked out at 99.3%.
Next, `COc1cc(O)c2c(=O)cc(-c3ccc(O)c(O)c3)oc2c1` [Hydroxygenkwanin]: 56.4%.
For the compound `C[C@H](CC[C@@H](O[C@@H]1O[C@H](CO[C@@H]2O[C@H](CO)[C@@H](O)[C@H](O)[C@H]2O)[C@@H](O)[C@H](O)[C@H]1O[C@@H]1O[C@H](CO)[C@@H](O)[C@H](O)[C@H]1O)C(C)(C)O)[C@H]1CC[C@@]2(C)[C@@H]3CC=C4[C@@H](CC[C@H](O[C@@H]5O[C@H](CO[C@@H]6O[C@H](CO)[C@@H](O)[C@H](O)[C@H]6O)[C@@H](O)[C@H](O)[C@H]5O)C4(C)C)[C@]3(C)[C@H](O)C[C@]12C` [Mogroside V], the cell viability came to 97.7%.
Turning to `COC(=O)c1ccc2c(c1)[nH]c1ncnc(NCCCN3CCCCC3)c12`, the cell viability amounted to 31%.
For `O=C(CSc1nc2c(c(=O)n1-c1ccccc1)SCC2)Nc1ccc(-c2ccccc2)cn1`, the cell viability came out at 103%.
Next, `COc1cc2c(cc1OC(C)C)[C@H](c1ccc(Cl)cc1)N(c1ccc(N(C)C[C@H]3CC[C@H](N4CCN(C)C(=O)C4)CC3)cc1)C(=O)C2`: 2.94%; `O=C(O)Cn1nnc(-c2cc(N3CCC(Oc4cc(F)ccc4Br)CC3)no2)n1`: 103%.
As to `CCCCCCCCCCCCCCCC(=O)O[C@@H]1[C@@H](O)[C@@H](O)[C@@H]([C@H](NC(=O)[C@@H]2C[C@@H](CCC)CN2C)[C@H](C)Cl)O[C@@H]1SC` [Clindamycin palmitate HCl], the cell viability is 101%.
On to `O=C(/C=C/c1ccccc1)OCc1ccccc1` [Benzyl cinnamate], for which the cell viability was 93.1%.
Regarding `O=S(=O)(c1ccccc1)c1cnc2c(N3CCNCC3)cccc2c1`, the cell viability was determined as 93.2%.
With `CCn1cc(C(=O)O)c(=O)c2cc(F)c(N3CCNCC3)cc21` [Norfloxacin (Norxacin)], the cell viability turned out to be 91.5%.
On to `C[C@@H]1CC[C@@]2(OC1)O[C@H]1C[C@H]3[C@@H]4CC=C5C[C@@H](O[C@@H]6O[C@H](CO)[C@@H](O)[C@H](O)[C@H]6O[C@@H]6O[C@@H](C)[C@H](O)[C@@H](O)[C@H]6O)CC[C@]5(C)[C@H]4CC[C@]3(C)[C@@]1(O)[C@@H]2C` [Polyphyllin VI], for which the cell viability is 0.33%.
Consider `Cc1ccnc(NS(=O)(=O)c2ccc(N)cc2)n1` [Sulfamerazine], for which the cell viability amounted to 89.9%.
Take `COC(=O)c1ccco1` [Methyl furan-2-carboxylate]: the cell viability is 115%.
With `COc1cc2c(cc1O)C[C@H]1c3cc(O)c(OC)cc3CC[N+]1(C)C2` (stereo not given in full) [Phellodendrine chloride], the cell viability was 102%.
For the compound `COc1cc2c(Nc3ccc(NC(=O)c4ccccc4)cc3)ncnc2cc1OCCCN1CCOCC1`, the cell viability came to 22.1%.
Next, `CC(C)c1ccc(C=O)cc1` [4-Isopropylbenzaldehyde]: 93.4%; `C[C@]12CC[C@@H]3c4ccc(O)cc4CC[C@H]3[C@@H]1CC[C@@H]2O` [Estradiol]: 111%.
With `CC[C@@H](CO)NCCN[C@@H](CC)CO` [Ethambutol HCl], the cell viability is 107%.
In the case of `O=C(O)C(Cc1c[nH]c2ccccc12)N1C(=O)c2ccccc2C1=O` (stereo not given), the cell viability is 98.5%.
`Cc1nc(-c2cn3c(n2)-c2ccc(-c4cnn(C(C)(C)C(N)=O)c4)cc2OCC3)n(C(C)C)n1`: the cell viability was found to be 22.8%.
For the compound `COc1cc2nccc(Oc3ccc(NC(=O)C4(C(=O)Nc5ccc(F)cc5)CC4)cc3)c2cc1OC`, the cell viability was 28%.
Next, `O=C1c2c(O)cc(O)cc2O[C@H](c2cc(O)c(O)c(O)c2)[C@H]1O` [Dihydromyricetin (Ampeloptin)]: 107%; `NC(=O)/C(=C/n1cnc(-c2cc(C(F)(F)F)cc(C(F)(F)F)c2)n1)c1cncnc1`: 4.56%.
Regarding `O=C(c1ccccc1)c1ccc2nc(NC(=O)c3csc(C4CCN(c5ncnc6ccsc56)CC4)n3)[nH]c2c1`, the cell viability is 25%.
Next, `C[C@H]1C[C@H]2[C@@H]3CCC4=CC(=O)C=C[C@]4(C)[C@H]3C(=O)C[C@]2(C)[C@@]1(O)C(=O)CO` [Betapar (Meprednisone)]: 104%.
On to `COc1ccc(CCCOC(Cn2ccnc2)c2ccc(OC)cc2)cc1` (stereo not given), for which the cell viability worked out at 18.9%.
For `COC(=O)N[C@H](C(=O)N1CCC[C@H]1C(=O)Nc1ccc([C@@H]2CC[C@@H](c3ccc(NC(=O)[C@@H]4CCCN4C(=O)[C@@H](NC(=O)OC)C(C)C)cc3)N2c2ccc(C(C)(C)C)cc2)cc1)C(C)C` [Ombitasvir(ABT-267)], the cell viability was 99.6%.
Regarding `CC1=CC(=O)c2ccccc2C1=O` [Menadione], the cell viability came to 12.8%.
On to `COc1cc(F)c(C(C)C)cc1-c1ccc(C(F)(F)F)cc1CN1C(=O)O[C@H](c2cc(C(F)(F)F)cc(C(F)(F)F)c2)[C@@H]1C` [Anacetrapib (MK-0859)], for which the cell viability stood at 102%.
`CN(CC(=O)N(Cc1ccc(C2CCCCC2)cc1)c1ccc(C(=O)O)cc1)S(=O)(=O)c1c(F)c(F)c(F)c(F)c1F`: the cell viability was determined as 0.08%.
For the compound `C#C[C@]1(O)CC[C@H]2[C@@H]3CCC4=CC(=O)CC[C@@H]4[C@H]3C(=C)C[C@@]21CC` [Etonogestrel], the cell viability was 88.3%.
In the case of `O=C(N/N=C/c1ccc(O)c(O)c1)c1cc2ccccc2cc1O` [Dynasore], the cell viability worked out at 73%.
For `CC(C)Oc1ccc2c(=O)c(-c3ccccc3)coc2c1` [Ipriflavone], the cell viability came out at 75.8%.
Consider `CNC(=O)c1ccccc1Sc1ccc2c(/C=C/c3ccccn3)n[nH]c2c1` [Axitinib], for which the cell viability stood at 34%.
With `CC1=C(C(=O)Nc2ccc3[nH]ncc3c2)C(c2ccc(F)cc2)NC(=O)N1` (stereo not given), the cell viability amounted to 51.5%.
